Inconclusive results are not listed. The source made the active and inactive calls. Rule for the calls: active = hit-call score of the fitted dose curve at least 0.9, where 1 is the maximum; inconclusive = response in the unintended direction; inactive = score below 0.9.
The compounds below were run against rat Gamma-Aminobutyric Acid Type A Receptor, Non-Selective (GABAR-NonSelective), Gabra1 (gene 29705) (UniProt P62813) (assay: NVS_LGIC_rGABAR_NonSelective: NovaScreen (NVS) Ligand-Gated Ion Channel Assay for rat Gamma-Aminobutyric Acid Type A Receptor, Non-Selective (GABAR-NonSelective) (AID 2283326)).
Method in brief: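 Compounds were first screened in duplicate at 25 uM, with actives run as singleton concentration series (max 50 uM). Binding of a radioligand to rat whole-brain GABA-A preparation was measured by filtration and scintillation counting after 1 h, DMSO baseline.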

Chain of rat Gamma-Aminobutyric Acid Type A Receptor, Non-Selective (GABAR-NonSelective), Gabra1 (gene 29705) (P62813 whole entry, looked up): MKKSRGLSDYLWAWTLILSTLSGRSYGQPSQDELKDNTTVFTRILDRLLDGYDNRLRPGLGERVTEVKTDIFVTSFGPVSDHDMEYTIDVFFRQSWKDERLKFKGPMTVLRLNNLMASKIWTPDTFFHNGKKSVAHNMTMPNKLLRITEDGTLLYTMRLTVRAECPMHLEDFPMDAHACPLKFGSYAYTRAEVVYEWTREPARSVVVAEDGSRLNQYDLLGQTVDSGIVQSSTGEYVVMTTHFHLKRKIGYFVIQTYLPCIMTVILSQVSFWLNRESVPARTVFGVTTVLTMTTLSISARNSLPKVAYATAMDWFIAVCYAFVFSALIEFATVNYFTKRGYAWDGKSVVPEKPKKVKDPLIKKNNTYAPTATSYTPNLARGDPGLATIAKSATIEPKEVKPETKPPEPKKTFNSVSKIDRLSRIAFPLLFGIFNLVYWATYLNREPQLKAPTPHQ

Row | Compound | outcome | AC50
1 | CCC(C)c1ccc(O)cc1 (stereo not drawn) | inactive | 
2 | O=C(O)C1C2CCC(O2)C1C(=O)O (stereo not drawn) |  | 2.14 µM (active)
3 | Nc1ccc(N=Nc2ccccc2)cc1 | inactive | 

Each compound was assayed against human Constitutive Androstane Receptor (CAR), NR1I3 (gene 9970) (UniProt Q14994) (assay: NVS_NR_hCAR_Agonist: NovaScreen (NVS) Nuclear Receptor Binding Assay for human Constitutive Androstane Receptor Agonism (CAR) (AID 2283328)).
Method in brief: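 Actives from a 25 uM duplicate screen were retested in singleton concentration series to 50 uM max. Biochemical TR-FRET assay on extracted CAR protein measured 1 h post-dose, with signal increase over DMSO control.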

Chain of human Constitutive Androstane Receptor (CAR), NR1I3 (gene 9970) (Q14994 whole entry, looked up): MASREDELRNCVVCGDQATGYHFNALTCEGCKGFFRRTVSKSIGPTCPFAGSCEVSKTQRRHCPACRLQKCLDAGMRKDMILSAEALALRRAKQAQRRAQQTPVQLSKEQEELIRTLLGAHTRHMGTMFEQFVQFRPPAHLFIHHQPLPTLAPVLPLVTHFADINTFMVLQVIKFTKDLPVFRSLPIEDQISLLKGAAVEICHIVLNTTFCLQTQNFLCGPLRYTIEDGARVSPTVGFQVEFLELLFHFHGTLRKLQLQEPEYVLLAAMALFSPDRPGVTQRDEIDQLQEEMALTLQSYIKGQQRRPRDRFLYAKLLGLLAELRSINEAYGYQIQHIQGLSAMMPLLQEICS

Row | Compound | outcome
4 | Nc1ccc(N=Nc2ccccc2)cc1 | inactive
5 | CC(C)(C)OOC(C)(C)CCC(C)(C)OOC(C)(C)C | inactive
6 | CCCSC(=O)N(CCC)CCC | inactive
7 | c1ccc2c(c1)-c1cccc3cccc-2c13 | inactive
8 | Cc1cc(N=Nc2ccccc2C)ccc1N | inactive

What follows are compounds tested against human Peripheral-type Benzodiazepine Receptor (PBR), TSPO (gene 706) (UniProt P30536) (assay: NVS_MP_hPBR: NovaScreen (NVS) Membrane Protein Assay for human Peripheral-type Benzodiazepine Receptor (PBR) (AID 2283331);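 note: hits reduce radioligand binding relative to DMSO baseline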).
Method in brief: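 Using human colon-derived membranes, this one-endpoint binding test reads radioligand loss by scintillation after 1 h. Screening started at 25 uM in duplicate, with positive and negative controls on every plate, and actives moved to dose series.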

Chain of human Peripheral-type Benzodiazepine Receptor (PBR), TSPO (gene 706) (P30536 whole entry, looked up): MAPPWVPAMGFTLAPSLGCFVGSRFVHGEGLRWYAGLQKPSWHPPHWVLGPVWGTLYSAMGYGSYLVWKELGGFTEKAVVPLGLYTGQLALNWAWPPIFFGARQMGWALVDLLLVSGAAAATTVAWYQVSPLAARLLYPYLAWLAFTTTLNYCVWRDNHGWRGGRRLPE

Row | Compound | AC50 | outcome
9 | CN(C)c1ccc(C(=O)c2ccc(N(C)C)cc2)cc1 | 10.2 µM (active) | 
10 | Cc1ccc(N=C=O)cc1N=C=O | 4.24 µM (active) | 
11 | O=C(Nc1ccccc1)c1ccccc1I | 1.46 µM (active) | 
12 | Cc1cc(N=Nc2ccccc2C)ccc1N | 36.2 µM (active) | 
13 | CC(C)COC(=O)c1ccccc1C(=O)OCC(C)C |  | inactive

From PubChem BioAssay (EPA / NIEHS)
